Screening results: PubChem, several laboratories
Compounds with a hit are over-represented: about 3.3% of the library has one in this group of screens.
UHRF1 MBD2 ctr: UHRF1 methylated DNA binding inhibitors, primary screen, counter-screen for MBD2 inhibitor project, biochemical, TR-FRET, human UHRF1, single concentration; E3 ubiquitin-protein ligase UHRF1 (Homo sapiens), Q96T88; UHRF1 binding to methylated oligo; inhibition, % at 4.4 µM; 0.75% of 370,000 active; in the data active = inhibition above about 21%;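 note: UHRF1 SRA domain binding a hemimethylated CpG hairpin DNA probe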
Target sequence (Q96T88 whole entry, looked up, the tested form may be a part): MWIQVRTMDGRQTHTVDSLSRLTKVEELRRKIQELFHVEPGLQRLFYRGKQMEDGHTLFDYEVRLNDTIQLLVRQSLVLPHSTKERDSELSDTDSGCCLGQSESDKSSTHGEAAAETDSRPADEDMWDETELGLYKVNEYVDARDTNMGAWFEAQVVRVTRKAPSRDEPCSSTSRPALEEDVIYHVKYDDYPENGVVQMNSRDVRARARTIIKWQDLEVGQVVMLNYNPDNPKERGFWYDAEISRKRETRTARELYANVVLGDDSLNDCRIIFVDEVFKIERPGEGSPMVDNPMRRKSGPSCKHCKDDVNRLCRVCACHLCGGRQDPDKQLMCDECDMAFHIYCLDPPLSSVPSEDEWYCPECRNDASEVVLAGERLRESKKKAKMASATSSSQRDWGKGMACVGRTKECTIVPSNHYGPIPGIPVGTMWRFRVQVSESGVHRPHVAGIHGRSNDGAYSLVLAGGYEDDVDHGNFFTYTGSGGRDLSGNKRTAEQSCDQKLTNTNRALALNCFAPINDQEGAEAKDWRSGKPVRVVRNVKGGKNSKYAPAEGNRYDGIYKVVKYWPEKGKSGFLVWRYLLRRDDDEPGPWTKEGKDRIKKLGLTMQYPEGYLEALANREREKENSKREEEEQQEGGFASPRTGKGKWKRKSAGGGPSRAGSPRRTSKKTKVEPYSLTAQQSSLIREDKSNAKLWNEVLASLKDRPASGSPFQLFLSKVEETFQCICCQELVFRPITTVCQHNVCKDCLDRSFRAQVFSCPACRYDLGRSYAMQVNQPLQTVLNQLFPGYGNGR
PRMT1 FP inh: PRMT1 methyltransferase inhibitors, primary screen, biochemical, fluorescence polarization | recombinant PRMT1, activity-based probe fluorescence polarization | 1.3% of 370,000 active | AID 652257, 2013 | inhibition, % at 2.79 µM | Protein arginine N-methyltransferase 1 (Homo sapiens), Q99873;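 active = inhibition above about 21% made by adding two undisclosed values, limit read from the data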
PfM18AAP inh: PfM18AAP inhibitors, malaria aminopeptidase, primary screen, biochemical, QFRET, recombinant enzyme. H-Glu-NHMec fluorogenic cleavage. inhibition, % at 7.35 µM. 1.2% of 290,000 active;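 active = inhibition above the campaign mean inhibition over all tested compounds plus 3 SD, cut at about 28% in these data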
PfG6PD inh: PfG6PD enzyme inhibitors, primary screen, biochemical, fluorescence intensity, uHTS; glucose-6-phosphate dehydrogenase-6-phosphogluconolactonase (Plasmodium falciparum 3D7); PfGluPho enzyme, NADPH resazurin-diaphorase fluorescence; inhibition, % at 20 µM; 0.78% of 350,000 active; AID 504690, 2011;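 active = inhibition reaching at least a set limit at 20 µM in the primary screen, cut at about 59% in these data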
MBD2 DNA inh: inhibitors of MBD2 binding to methylated DNA, primary screen, biochemical, TR-FRET, DNA-binding domain, human | Methyl-CpG-binding domain protein 2 (Homo sapiens), Q9UBB5 | MBD2 binding to methylated oligonucleotide | inhibition, % at 4.4 µM | 0.31% of 370,000 active | AID 686964, 2013; in the data active = inhibition above about 13%
PRMT1 inh conf: PRMT1 methyltransferase inhibitors, confirmation, biochemical, fluorescence polarization, triplicate; shares compounds with PRMT1 FP inh; recombinant His-PRMT1, activity-based probe fluorescence polarization; inhibition, % at 2.79 µM; 42% of 3,300 active; AID 687036, 2013;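 active = mean inhibition across replicates above the hit cutoff derived for the earlier primary screen, cut at about 22% in these data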
Hits are given with their value; 0 = inactive; - = not tested or not shown.

SMILES	UHRF1 MBD2 ctr	PRMT1 FP inh	PfM18AAP inh	PfG6PD inh	MBD2 DNA inh	PRMT1 inh conf
CCCNC(=O)c1nnsc1S(=O)c1ccc(Cl)cc1 (stereo not drawn)	0	95	0	0	0	90
CC(C)N(C)S(=O)(=O)c1ccc(NC(=O)CSC(=S)N2CCCC2)cc1	0	0	-	0	0	-
Cc1ccc(-c2cc(C(=O)Nc3ccccc3C(N)=O)c3ccccc3n2)o1	0	65	-	0	0	28
O=C(NCCc1c[nH]c2ccccc12)[C@H](Cc1c[nH]c2ccccc12)NC1(C(=O)NC2CCCCC2)CCCCCCC1	0	0	-	-	0	-
Cc1ccc(-c2csc(NC(=O)Cc3ccc(F)cc3)n2)o1	0	41	0	0	0	43
COC(=O)c1c(N2C(=O)CC(Sc3ccccc3C(=O)O)C2=O)sc(C)c1C (stereo not drawn)	0	64.3	0	0	0	51.3
C=C1[C@H](C)CN(S(=O)C(C)(C)C)[C@H]1CCO (stereo partly drawn)	0	0	-	-	0	-
COc1ccc(Sc2ccccc2CN(C)C)cc1OC	0	0	0	0	0	-
CC(=O)Nc1ccc(NC(=O)CNC(=O)c2sc3ccccc3c2Cl)cc1	0	0	-	0	0	-
CC(C)C1Nc2c(O)cc(Cl)c([N+](=O)[O-])c2C2C=CCC21 (stereo not drawn)	0	30	0	0	0	0
CN(C)c1ccc(/C=N\Nc2ccccn2)cc1	0	0	0	0	0	-
COc1cc(C=C2C(=O)C=CC2=O)ccc1O	97	91	-	-	102	100
O=C(COc1ccccc1)NNc1nc2ccccc2s1	0	0	0	0	0	-
CCC1(CC)NC(=O)N(CC(=O)OCC(=O)Nc2sccc2C#N)C1=O	0	0	0	0	0	-
COc1ccc(NC(=O)C2CCCN(C(=O)c3ccc(Cl)cc3)C2)cc1Cl (stereo not drawn)	0	0	-	0	0	-
O=C(N/N=C/c1cccc(OC2CSC2)c1)c1ccccc1O	0	0	0	0	0	-
Cc1ccnc(NC(c2ccsc2)c2ccc3ccc(C)nc3c2O)c1 (stereo not drawn)	0	44.4	0	0	0	49.5
N#Cc1ccccc1NC(=O)CSC1=Nc2ccccc2C2CC=NN12 (stereo not drawn)	0	25	0	0	0	56
CC1CCN(S(=O)(=O)c2ccc(NC(=O)c3ccncc3)cc2)CC1	0	0	0	0	0	-
CCCC(=O)Nc1nnc(S(=O)(=O)N(C)Cc2ccco2)s1	-	-	0	0	-	-
O=[N+]([O-])c1c(NCCCO)cc(Sc2ccc(Cl)cc2)c2nonc12	0	0	0	0	0	-
COc1ccc(CNC(=O)CSc2nccn(-c3ccc(F)c(F)c3)c2=O)cc1	0	33	-	0	0	27
COC(=O)c1ccc(N2C(=O)CC(SCC(=O)Nc3ccc(OC)cc3)C2=O)cc1 (stereo not drawn)	0	52.8	0	0	0	48.6
Cc1c(O)nc(SCC(=O)Nc2ccc3c4c(cccc24)CC3)n(-c2ccccc2)c1=O	0	29	0	0	0	23
Cc1ccc(-c2cc(C(=O)Nc3nccs3)c3ccccc3n2)o1	0	36	0	0	0	0
SMILES	UHRF1 MBD2 ctr	PRMT1 FP inh	PfM18AAP inh	PfG6PD inh	MBD2 DNA inh	PRMT1 inh conf
Cc1oc2c(c(C)cc3oc(=O)c(CC(=O)NCCCO)c(C)c32)c1C	0	0	0	0	0	-
COCCCNC(=O)C[C@H]1C[C@@]2(C(=O)OC)C(=C[C@H](C(C)C)O[C@@H]2C2CC2)N(Cc2ccccc2)C1=O	0	0	-	-	0	-
CC(C)n1cc(/C=N/Nc2ccc(C(=O)O)cc2)c2ccccc21	0	25.6	0	0	0	0
O=C1CC(N2CCCCC2)C(=O)N1c1ccccc1 (stereo not drawn)	0	81	0	0	0	0
CCOC(=O)CN1C(=O)S/C(=C\c2ccc(-c3ccc(C(=O)O)c(Cl)c3)o2)C1=O	0	0	0	0	0	-
O=C(Oc1c(CN2CCOCC2)cc(Cl)c2cccnc12)c1ccccc1	0	0	0	0	0	-
S=C(Nc1cccc(Cl)c1)OC1CCC12CCC(c1ccccc1)CC2 (stereo not drawn)	0	0	-	-	0	-
CCN(CC)C(=O)Oc1ccc2c(c1)O/C(=C\c1ccco1)C2=O	0	0	0	0	0	-
Cc1cccc(-n2c(CCn3nc(C)c([N+](=O)[O-])c3C)n[nH]c2=S)c1	0	0	0	0	0	-
COC(=O)C1=C(C)N(Cc2ccccc2C(F)(F)F)C(=NCc2ccc3c(c2)OCO3)NC1c1cccc(F)c1 (stereo not drawn)	0	0	-	-	0	-
O=C1C(=Cc2cn(-c3ccccc3)nc2-c2ccc(OCc3ccccc3)cc2)SC(=S)N1CCS(=O)(=O)O	0	43	-	-	0	0
CCN(CC)CCN(C)C(c1cc2ccccc2o1)c1nnnn1C(C)(C)C (stereo not drawn)	0	0	-	-	0	-
CCC(CC)c1nnc(NC(=O)COc2ccc3c(c2)OCO3)s1	0	42	30	0	0	0
Cc1ccc(S(=O)(=O)C2CS(=O)(=O)CC2O)cc1 (stereo not drawn)	0	0	0	0	0	-
CCOC(=O)C(=C1Nc2ccccc2N1)n1c(-c2ccco2)nc2ccccc21	0	29	-	-	0	88
O=c1c2ccccc2ncn1-c1ccc(Cl)cc1Cl	0	0	0	0	0	-
Cn1nnnc1SCC1=C(C(=O)O)N2C(=O)[C@@H](NC(=O)[C@H](O)c3ccccc3)[C@H]2SC1	-	-	0	0	-	-
CSc1nc(-c2ccco2)nn1S(=O)(=O)c1ccc(C)cc1	0	0	0	0	0	-
Cc1ccc(N2C(=O)C3C4C=CC(CNC(=S)N5CCN(c6ccccn6)CC5)(O4)C3C2=O)cc1 (stereo not drawn)	0	56.7	0	0	0	47.8
O=[N+]([O-])c1cnc2ccccc2c1Sc1ccccc1	0	73	-	-	0	71
Cc1ccc(N2C(=O)CC(SCC(=O)Nc3ccc(S(N)(=O)=O)cc3)C2=O)cc1 (stereo not drawn)	0	53.4	0	0	0	66.2
O=C(O)c1ccccc1SC1CC(=O)N(c2ccccc2)C1=O (stereo not drawn)	0	66.4	0	0	0	23.1
c1ccc(Cc2c(C3CCCCC3)nc3c4ccccc4ccn23)cc1	0	0	-	-	0	-
Cc1ccc(CNCc2cccnc2)cc1	0	0	0	0	0	-
Cc1ccc(C(=O)/C=C/c2ccc(-c3ccc(C)cc3)o2)cc1	0	49.6	0	0	0	0
N#CC1=C(N)C(C#N)(C#N)[C@H](c2c(F)cccc2F)[C@H]2CC3(CC=C12)OCCO3	0	26	0	0	0	0
COCCN(C(=S)Nc1c(C)cccc1C)C(C)c1cccnc1 (stereo not drawn)	0	0	0	0	0	-
NC(=O)C1CCCN(C(=O)CCC(=O)c2cccs2)C1 (stereo not drawn)	0	0	-	0	0	-
